# Experimental data taken from PMC6212790, “How bacterial xenogeneic silencer rok distinguishes foreign from self DNA in its resident genome”.
# The full ranking holds about 33,000 sequences; the median of “e-score” is about -0.038, and the highest 2% start at about 0.33. The sample holds the highest values, similar sequences and a random draw of the others, so the mix is not that of the screen.
# Molecular target: T1, GST-Rok-C97-191 (Bacillus subtilis subsp. subtilis str. …, UniProt O34857 97-191)
# T1 sequence: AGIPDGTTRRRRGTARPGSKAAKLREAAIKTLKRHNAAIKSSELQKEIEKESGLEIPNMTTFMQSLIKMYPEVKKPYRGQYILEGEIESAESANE
# Assay: protein binding microarray; Rok is a gene silencer of Bacillus subtilis; high values mean tight binding
# Conditions: protein: recombinant; tags: GST (pTH5325, pDEST15-Magic modified); dsDNA, one strand shown
# Method in brief: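 Each has a 25-mer constant primer and a 35-mer variable part from a de Bruijn sequence of order 10, covering every non-palindromic 8-mer at least 32 times (palindromic 16). Preference for each 8-mer is given as a rank-based, unitless enrichment score (E-score). Its range runs from 0.5 (most favored) to −0.5 (most disfavored).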
row,Sequence,binding signal
1,ATGTAGAA,0.38 E-score
2,CCTATAAG,0.0895 E-score
3,ATCTAGTG,0.364 E-score
4,GTACGTAA,0.0489 E-score
5,AAAACTGT,0.0809 E-score
6,CTGGAACC,-0.0259 E-score
7,GAGTAGAA,0.279 E-score
8,TAACTATA,0.347 E-score
9,TACCGGAA,-0.0058 E-score
10,GGGACAAA,-0.132 E-score
11,GATGAAGC,0.0229 E-score
12,GAAATGCA,-0.0957 E-score
13,ATTACAGC,0.215 E-score
14,AAATGGTT,0.177 E-score
15,AGAAACCG,-0.049 E-score
16,ACTAATTA,0.444 E-score
17,TGTTAAAA,-0.0158 E-score
18,ACGTTCGG,0.0487 E-score
19,AAATACAC,0.25 E-score
20,CAATGACG,-0.168 E-score
21,TAGTACTA,0.402 E-score
22,ATTTCTAG,0.366 E-score
23,ATTACTAG,0.392 E-score
24,CGGAGACG,-0.133 E-score
25,CATTTTTA,0.184 E-score

row,Sequence,binding signal
1,GGTACTAC,0.233 E-score
2,AAGGTAGT,0.33 E-score
3,AATATGTG,0.199 E-score
4,GCAGTATA,0.224 E-score
5,ATTATACA,0.333 E-score
6,AATGCCCT,0.0279 E-score
7,AAGGTAGA,0.246 E-score
8,AACTATTG,0.291 E-score
9,CACTACTG,0.0489 E-score
10,ATTACTAC,0.407 E-score
11,CGCTACGA,0.0242 E-score
12,CGACTATC,-0.0118 E-score
13,AATGTATA,0.35 E-score
14,GAACGACC,-0.143 E-score
15,ATTATTTA,0.37 E-score
16,AGCTAGGA,-0.00935 E-score
17,GTATAGAA,0.278 E-score
18,AGTTCTAT,0.242 E-score
19,CTTTCTCA,-0.12 E-score
20,AAAAGATA,0.137 E-score
21,ACCTTGGC,-0.158 E-score
22,GATAGACA,0.058 E-score
23,GCACTATA,0.0612 E-score
24,ATCAACTG,0.0687 E-score
25,GTGATATA,0.245 E-score

row,Sequence,binding signal
1,GATGGCGA,0.0644 E-score
2,CAGTAGAA,0.426 E-score
3,ACACTAGT,0.257 E-score
4,CTGGTAGC,-0.00597 E-score
5,ACTCCAGC,0.114 E-score
6,GGTAGAGA,0.173 E-score
7,ACTATTAG,0.263 E-score
8,GTGTATTA,0.11 E-score
9,CTAGATTA,0.312 E-score
10,AAAATATT,0.327 E-score
11,ACAAAAAA,0.136 E-score
12,AGGTAGTG,-0.0194 E-score
13,ACGGGGAA,0.0307 E-score
14,GAAATTAC,0.359 E-score
15,AGCCCGCT,-0.168 E-score
16,ATAATACA,0.242 E-score
17,CTGGCGAC,-0.196 E-score
18,GTCGCCTA,-0.125 E-score
19,CATGGAAA,0.0212 E-score
20,GGACGGAA,-0.113 E-score
21,GATATCGA,0.223 E-score
22,AGATATAC,0.221 E-score
23,CAAAATAA,0.0411 E-score
24,AACTAAGA,0.223 E-score
25,ATTTTTAC,0.328 E-score

row,Sequence,binding signal
1,AACTACTC,0.363 E-score
2,ACGCATTA,0.134 E-score
3,CTATACTA,0.301 E-score
4,ACGACCTA,0.00188 E-score
5,GAAGGCTA,-0.0559 E-score
6,AATAAAAC,0.228 E-score
7,CACAGAGG,-0.0801 E-score
8,AGATGTAT,0.264 E-score
9,AAACCACC,-0.1 E-score
10,CACTACTA,0.344 E-score
11,GATTACAA,0.134 E-score
12,ATTTACTG,0.319 E-score
13,CATCCATC,-0.0668 E-score
14,AGTACGAG,0.125 E-score
15,CTTATTCA,0.048 E-score
16,GAAAACTC,-0.0271 E-score
17,CTGACGAA,-0.0673 E-score
18,CTAGCAAC,0.222 E-score
19,AACTACCA,0.433 E-score
20,GCTCGACA,-0.145 E-score
21,AAGGCGCT,-0.115 E-score
22,TAATAAAA,0.344 E-score
23,CTCAATAA,0.215 E-score
24,GACAGGGA,-0.0489 E-score
25,TCGGTCAA,0.044 E-score

row,Sequence,binding signal
1,CGGAGAAC,0.0827 E-score
2,CATACATA,0.234 E-score
3,AAACTGGG,-0.197 E-score
4,AATCAATA,0.227 E-score
5,CTAGTATC,0.111 E-score
6,CTCACATC,-0.132 E-score
7,GAATGTTA,0.159 E-score
8,TCAAGGAA,-0.0876 E-score
9,CATATACA,0.22 E-score
10,GAGATATA,0.301 E-score
11,TAATTAGA,0.324 E-score
12,AATTTTAC,0.384 E-score
13,AGACTACC,0.268 E-score
14,AAGGTCTA,-0.133 E-score
15,ACAGATAC,0.252 E-score
16,GAAGCTGA,0.014 E-score
17,TACGTATA,0.349 E-score
18,AAAAAATG,-0.032 E-score
19,ATAAGATA,0.372 E-score
20,GCTAAATA,0.32 E-score
21,AAAACTGC,-0.0367 E-score
22,CAGCTAAA,0.0943 E-score
23,AATATATG,0.337 E-score
24,ACGTGGCG,-0.166 E-score
25,ACTATATA,0.437 E-score

row,Sequence,binding signal
1,GCACAAAC,-0.0175 E-score
2,TCCATTCA,-0.131 E-score
3,AAAAACTA,0.426 E-score
4,GGATACTA,0.167 E-score
5,CTAGACCA,-0.196 E-score
6,CTAGTTAC,0.38 E-score
7,CAATTACC,0.0477 E-score
8,CATCGGAC,0.0521 E-score
9,GTAGTATA,0.428 E-score
10,CATCATAG,0.00873 E-score
11,CAGTTGAC,0.0118 E-score
12,AAACTCCG,0.115 E-score
13,CATTAAGG,-0.0335 E-score
14,AGACCTGG,-0.167 E-score
15,CTGACATC,-0.162 E-score
16,ATACCATC,0.0328 E-score
17,CTAGAAAG,0.113 E-score
18,CGGTAAAC,0.0274 E-score
19,CACATGTA,0.162 E-score
20,AGGACCGG,-0.171 E-score
21,TAAACGCA,-0.0161 E-score
22,CTAGTAGC,0.251 E-score
23,AATTGTAC,0.211 E-score
24,GAAAGACA,-0.0886 E-score
25,ACAAATAC,0.266 E-score

row,Sequence,binding signal
1,CATTATGA,0.0691 E-score
2,CCTACTTC,0.0914 E-score
3,GATAATAC,0.21 E-score
4,CACTACCG,0.065 E-score
5,AGATAGTA,0.376 E-score
6,CCGTTCTA,0.108 E-score
7,ACTAGAAT,0.349 E-score
8,ACCATATG,0.229 E-score
9,AAACAGCC,-0.174 E-score
10,ATTACCAA,0.333 E-score
11,AGTTCTAC,0.386 E-score
12,TCATAGGA,0.154 E-score
13,AACATCAT,0.00751 E-score
14,CTCGCATC,-0.126 E-score
15,GAGTAAAA,0.269 E-score
16,ACCAGGAC,-0.0513 E-score
17,AATAGCTG,0.186 E-score
18,AATAAATA,0.258 E-score
19,AACCTAAA,0.0757 E-score
20,ACAACCAC,-0.126 E-score
21,ACCTGTGC,-0.159 E-score
22,ATAAGAAT,0.215 E-score
23,AAATACCA,0.286 E-score
24,CAAAACTC,0.162 E-score
25,CCGTACTA,0.201 E-score

row,Sequence,binding signal
1,ATAATTGC,0.26 E-score
2,GTACCAGA,0.0231 E-score
3,GATAGTAC,0.184 E-score
4,ACTACTCG,0.159 E-score
5,ATTATGAG,-0.00845 E-score
6,AATATTGT,0.372 E-score
7,ACCTGGCA,-0.0345 E-score
8,GAATATTC,0.339 E-score
9,ATGTACCC,0.0999 E-score
10,AATAACGA,0.169 E-score
11,GTATATGA,0.224 E-score
12,CATAGTTA,0.275 E-score
13,ACTAAAAC,0.26 E-score
14,ATACTAAT,0.321 E-score
15,ATACATAG,0.371 E-score
16,ATTACCAC,0.181 E-score
17,AAAATTAT,0.239 E-score
18,CATGGTAG,0.188 E-score
19,AGTATATG,0.264 E-score
20,ATAATTAC,0.332 E-score
21,AGCTAGAT,0.152 E-score
22,AAATATTA,0.355 E-score
23,AGCTACCT,0.209 E-score
24,ATACATAC,0.338 E-score
25,ATTTGGAA,0.102 E-score

row,Sequence,binding signal
1,ATATTACA,0.304 E-score
2,CTGAACGC,-0.149 E-score
3,CACATTAG,0.175 E-score
4,AACTAGAC,0.193 E-score
5,CATTCTAG,0.202 E-score
6,CTACTAGC,0.256 E-score
7,AAATTACT,0.358 E-score
8,CGTATTTA,0.318 E-score
9,GACACTGC,-0.137 E-score
10,CGTAATTA,0.318 E-score
11,CGCTTTGA,-0.0415 E-score
12,CGATACAC,0.155 E-score
13,GGTATTTA,0.342 E-score
14,AGTATAAA,0.289 E-score
15,GCAGAAAC,-0.0283 E-score
16,AATTTAGT,0.165 E-score
17,TAATTCAA,0.168 E-score
18,ATTTTTAA,0.146 E-score
19,ACAGATTA,0.0434 E-score
